Assay results published in the supplement of paper PMC10338343.
± gives the standard deviation.

Tested on: MILI (PIWIL2) piRISC loaded with L1MC piRNA (26 nt)
Experiment: pre-steady-state target cleavage rate (min^-1); guide: L1MC piRNA 5'p-UAACUAAAUACUAUGCAAGCUGUAGG; MIWI and MILI are mouse PIWI proteins and EfPiwi is from a freshwater sponge; tags in brackets are library labels; higher = faster piRNA-guided slicing of the target
How it was run: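 The pre-steady-state cleavage rate was calculated from a burst-and-steady-state fit. Data came from Cleave-'n-Seq, in which […] transcribed, DNA-blocked target RNA library was mixed with 1 nM active affinity-purified piRISC carrying one synthetic guide, with or without 500 nM GTSF1 partner protein, in HEPES–potassium acetate buffer at 33 °C for 0–8 or 0–960 min. Uncleaved targets were sequenced and normalised to depth and to weakly complementary targets, three trials were pooled, and k3 was capped at 0.0001 min^-1.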

[1] = auxiliary factor: 500 nM mouse GTSF1
[2] = auxiliary factor: none (no GTSF1)
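Also: 1 nM active piRISC with 0.1 nM target library at 33 °C single turnover.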

Row | Sequence | pre-steady-state target cleavage rate [1] | pre-steady-state target cleavage rate [2]
1 | UCCUGGAUGAGCUUGGUUAGUAUUUAGUAA | 0.175 ± 0.027 | 0.0063 ± 0.0023
2 | UCCUGGAACUCGUUGCAUAGUAUUUAGUAA | 0.165 ± 0.021 | 0.00378 ± 0.002
3 | UCCUGGAUCUCGUUGCAUAGUAUUUAGUAA | 0.114 ± 0.018 | 0.003 ± 0.0027
4 | UCCUGGAUGACCUUGCAUAGUAUAUAGUUA | 0.167 ± 0.034 | 0.00397 ± 0.0031
5 | UCCUGGAUGUGCUAGCUUAGUAUUUAGUUA | 0.0596 ± 0.0098 | 0.00453 ± 0.0023
6 | UCCUGGAUGUGCAUGCAUUGUAUUUAGUUA | 0.0212 ± 0.0051 | 0.00604 ± 0.0024
7 | UCCUGGAUGUGCUUGGAUAGUAUAUAGUUA | 0.118 ± 0.026 | 0.00335 ± 0.0032
8 | UCCUGGAUGUGCAUGCAUAGUAUUUUGUUA | 0.0798 ± 0.018 | 0.00327 ± 0.0032
9 | UCCUGGAUGUCCUUGCAUAGUAUAUUAGUUA | 0.188 ± 0.034 | 0.00666 ± 0.0032
10 | UCCUGGAUGUGCUUGCAUAGUAUUUAGUA | 0.111 ± 0.019 | 0.00483 ± 0.0024
11 | UCCUGGAUGUCGAAGCAUGGUAUUUAGUUA | 0.0111 ± 0.0048 | 0.00436 ± 0.0021
12 | UCCUCCUACAGCUUGCAUAGUAUUUAGAUA | 0.205 ± 0.035 | 0.00357 ± 0.003
13 | UCCUGGUACAGCUUGGUAAGUAUUUAGUUA | 0.113 ± 0.018 | 0.00809 ± 0.0033
14 | UCCUGGAUGUCGAAGCAUAGUAGUUUAGUUA | 0.00907 ± 0.0034 | 0.00276 ± 0.0022
15 | UCCUGGAUGUCGAGGCAUAGUAUUUAGUUA | 0.0728 ± 0.016 | 0.00723 ± 0.0026
16 | UCCUGGAUGUGCUAGCAAAGUAUUUAGUUA | 0.0105 ± 0.0034 | 0.00469 ± 0.0015
17 | UCCUGGAUCAGCUAGCAUAGUAUUUAGAUA | 0.0957 ± 0.019 | 0.00275 ± 0.0026
18 | UCCUGGUACAGCUAGCAUACUAUUUAGUUA | 0.126 ± 0.026 | 0.00435 ± 0.0028
19 | UCCUGCUACAGCUACGAUAGUAUUUAGUUA | 0.243 ± 0.02 | 0.00263 ± 0.0024
20 | UCCUGGAUGUCGAAGCAUAGUAUUUAGUUU [g2:g16:cont:t1U] | 0.0307 ± 0.0082 | 0.00447 ± 0.0018

Row | Sequence | pre-steady-state target cleavage rate [1] | pre-steady-state target cleavage rate [2]
21 | UCCUGGUACAGUCUUGCAUAGUAUUUAGUUA | 0.254 ± 0.033 | 0.0122 ± 0.0047
22 | UCCUGGAUGUCGAAGCAUAGUGUUUAGUUA | 0.0115 ± 0.0044 | 0.00454 ± 0.0019
23 | UCCUGGAUGUGCUUGCAUAGUAUUUUAGUUA | 0.101 ± 0.018 | 0.0102 ± 0.0031
24 | UCCUGGAUGUCCUUGCAAAGUAUUAAGUUA | 0.0398 ± 0.0098 | 0.00691 ± 0.0023
25 | UCCUGGAUGUGCUUGGAUAGUAUUAAGUUA | 0.0647 ± 0.018 | 0.00591 ± 0.0023
26 | UCCUGGAUCAGCUUGCAAAGUAUUUACUUA | 0.0828 ± 0.013 | 0.00392 ± 0.0024
27 | UCCUGGAUGAGGUUGCAAAGUAUUUAGUUA | 0.0323 ± 0.0068 | 0.00826 ± 0.0022
28 | UCCUGGAACAGCUUGUCAUAGUAUUUAGUUA | 0.2 ± 0.014 | 0.00365 ± 0.0033
29 | UCCUGGAACACCUUGCAUAGUAUUUAGUUA | 0.234 ± 0.026 | 0.00811 ± 0.0025
30 | UCCUGGAUGUCGUUGCAUAAUAUUUAGUUA | 0.0662 ± 0.017 | 0.00621 ± 0.0023
31 | UCCUGGAUGUCGUUGCAUAGUAUUCUAGUUA | 0.18 ± 0.045 | 0.00434 ± 0.0027
32 | UCCUGGUACAGGUUGCAUAGUAUUUACAAA | 0.0239 ± 0.011 | 0.00315 ± 0.003
33 | UCCUGGUACAGGUUGCAUAGUUUUUAGUUA | 0.039 ± 0.011 | 0.00732 ± 0.0043
34 | UCCUGCUACAGCUAGCAUAGUAUAUAGUUA | 0.27 ± 0.03 | 0.00448 ± 0.0023
35 | UCCUGGAUGAGCUUGCAUAGUAUUGUAGUUA | 0.0782 ± 0.024 | 0.00469 ± 0.003
36 | UCCUGGAUGAGCUAGCAUAGUAUUUAGUAA | 0.168 ± 0.021 | 0.00735 ± 0.0023
37 | UCCUGGUACACGAUGCAUAGUAUUUAGUUA | 0.252 ± 0.058 | 0.00395 ± 0.0035
38 | UCCUGGUACAGCUUGCAUAGUAAUUAGUUA | 0.317 ± 0.034 | 0.00595 ± 0.0029
39 | UCCUCGUUCAGCUUGCAUAGUAUUUAGUUA | 0.262 ± 0.015 | 0.00616 ± 0.0018
40 | UCCUGGAUCAGCUAGCAUAGAAUUUAGUUA | 0.0367 ± 0.0066 | 0.00247 ± 0.0025

Row | Sequence | pre-steady-state target cleavage rate [1] | pre-steady-state target cleavage rate [2]
41 | UCCUGGAUGUCGAUGCAUAGUAGUUUAGUUA | 0.0201 ± 0.005 | 0.00577 ± 0.0027
42 | UCCUGGUACUGCUUGCAUACUAUUUAGUUA | 0.0502 ± 0.015 | 0.00418 ± 0.0039
43 | UCCUGGAUGUCCUUGCAUAGUAUUUACGUUA | 0.11 ± 0.023 | 0.00693 ± 0.003
44 | UCCUGGUACUGCUUGCAUAGUUUUUAGUUA | 0.0403 ± 0.012 | 0.00996 ± 0.0046
45 | UCCUGGUACAGCUUGCAUAGUAUAAAGUUA | 0.193 ± 0.046 | 0.00524 ± 0.0029
46 | UCCUGGAUGUCCUUGCUUAGUAUUUUGUUA | 0.0587 ± 0.018 | 0.00384 ± 0.003
47 | UCCUGGUACAGCUACGAUAGUAUUUAGUUA | 0.15 ± 0.016 | 0.00343 ± 0.0026
48 | UCCUGGUACAGCUUGCUUACUAUUUAGUUA | 0.0679 ± 0.012 | 0.00375 ± 0.0027
49 | UCCUGGAUGUGGUUGCAUAGAAUUUAGUUA | 0.0151 ± 0.0063 | 0.00318 ± 0.0028
50 | UCCUGGAUGUCGUUGCACAGUAUUUAGUUA | 0.0899 ± 0.011 | 0.00642 ± 0.0028
51 | UCCUGGAUGAGCUAGGAUAGUAUUUAGUUA | 0.131 ± 0.021 | 0.00494 ± 0.0027
52 | UCCUGGAUGACCUUGCAUACUAUUUAGUUA | 0.062 ± 0.019 | 0.00358 ± 0.0034
53 | UCCUCCUACAGCUUGUCAUAGUAUUUAGUUA | 0.258 ± 0.015 | 0.00407 ± 0.0019
54 | UCCUGGAUGUCCUUGCAUAGUAUCUUAGUUA | 0.0833 ± 0.017 | 0.00566 ± 0.0029
55 | UCCUGGAUGAGCUUGCAAGUAUUUAGUUA | 0.0177 ± 0.0056 | 0.00379 ± 0.0026
56 | UCCUGGAUGAGCUUGAAUAGUAUUUAGUUA | 0.216 ± 0.011 | 0.00728 ± 0.0023
57 | UCCUGGUACAGCUUGCAUAGUUAAUAGUUA | 0.0312 ± 0.01 | 0.00424 ± 0.0026
58 | UCCUGGUACAGCUUGCGUAGUAUUUAGUUA | 0.219 ± 0.021 | 0.014 ± 0.004
59 | UCCUGGAACAGCUAGCAUAGUAUAUAGUUA | 0.229 ± 0.026 | 0.00524 ± 0.0027
60 | UCCUGCUACAGCUUGCUUUGUAUUUAGUUA | 0.183 ± 0.015 | 0.00494 ± 0.0021
